KB-V1 MDR tox: qHTS assay for MDR1-selective chemotherapeutics: Primary screen using the drug-selected MDR subline cells KB-V1 | KB-V1 MDR cells viability, CellTiter-Glo, 72 h | 3.4% of 400,000 active | Potency, µM (series often up to 46.1 µM), usual class: cytotoxic | AID 1347076, 2019; note: % is set by controls: 0 for no effect and ±100 for the full control effect; nearly all actives have a fitted effect of over 60% in size
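Following 72 h at 37 degrees C with compound, KB-V1 cell viability was read by CellTiter-Glo luminescence, medium being phenol-red-free DMEM plus 10% FBS; concentration-response parameters came from normalized, curve-fitted qHTS data.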
SW480 rereplic: A quantitative high throughput screen for small molecules that induce DNA re-replication in SW480 colon adenocarcinoma cells; Potency, µM (highest dose often 46.1 µM), inactives show at the highest dose re-replication activation, usual class: activators; AID 624297, 2012; 1.8% of 340,000 active; SW480 DNA re-replication, Hoechst DNA content imaging, 48 h; note: % of control where 0% means no effect; nearly all actives have a fitted effect of over 55% in size
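Cells (250 per well) received 23 nL compound or DMSO by pin tool and were kept 48 hr at 37 C, 5% CO2. Nuclei were then stained with Hoechst for 40 min and scanned for DNA content.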
HT1080 IDH1KD tx: qHTS for induction of synthetic lethality in tumor cells producing 2HG: qHTS for the HT-1080-IDH1KD cell line. Potency, µM (highest dose often 46.1 µM), without a hit: at the highest dose activity, negative = toxicity, hits mostly cytotoxic. HT-1080 IDH1 knockdown viability, ATP luminescence, 48 h. AID 686971, 2013. 2% of 360,000 active;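 note: 0% = DMSO wells and -100% = cell-free medium wells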
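After a 2 h attachment period, IDH1KD HT-1080 cells took pin-transferred compound for 48 h at 37 °C; ATP-based luminescence after 10 min room-temperature reagent incubation reported viability.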
HT1080-NT tox: qHTS for induction of synthetic lethality in tumor cells producing 2HG: qHTS for the HT-1080-NT fibrosarcoma cell line | 1.6% of 360,000 active | Potency, µM (highest dose often 46.1 µM), for inactives: top-dose activity, negative = less viability, most hits filed as cytotoxic | HT-1080-NT fibrosarcoma viability, CellTiter-Glo ATP luminescence, 48 h | AID 686970, 2013;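 note: NT is the 2HG producing partner of a matched IDH1 knockdown line; 0% = DMSO-treated cells and -100% = media-only wells without cells; nearly all actives have a fitted effect of over 55% in size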
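Fibrosarcoma NT cells, 750 per well in 5% FBS RPMI, were exposed to compound for 48 hours. Viability: CellTiter-Glo luminescence.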
KB-3-1 cytotox: qHTS assay for MDR1-selective chemotherapeutics: Primary screen using the parental adenocarcinoma cell KB-3-1 | KB-3-1 viability, CellTiter-Glo ATP luminescence, 72 h | 1.4% of 400,000 active | Potency, µM (doses to about 46.1 µM), actives largely listed as cytotoxic; note: % is set by controls: 0 for no effect and ±100 for the full control effect; nearly all actives have a fitted effect of over 60% in size
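Parental KB-3-1 viability, qHTS format: 72 h compound exposure, 37 °C; CellTiter-Glo; media-only wells and DMSO plates as controls; concentration-effect fits on corrected data.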
MCF10A rerep: A quantitative high throughput screen for small molecules that induce DNA re-replication in MCF 10a normal breast cells; MCF 10A DNA re-replication, Hoechst nuclear intensity, 48 h; Potency, µM (titrated, usually from 46.1 µM), for the others: at the top dose activity, positive = re-replication, hits mostly activators; 2.9% of 350,000 active; AID 624296, 2012; note: % of control where 0% means no effect; nearly all actives have a fitted effect of over 50% in size
* marks the source's active call; other numbers are inactive results; i = inactive; ? = inconclusive; / = not tested or not shown; [ ] = remark or other dose. Hits are enriched below; roughly 8% of the tested compounds scored in any of these assays. Calls come from the whole dose curve; as a rule, active = well fitted curve in the direction sought with a large enough effect; inconclusive = small, poorly fitted or top-dose-only effect, or another doubt; inactive = no such curve, though single readings can be large; an effect the other way counts as inactive or inconclusive. Potency is the fitted concentration of half-maximal effect.

SMILES | KB-V1 MDR tox | SW480 rereplic | HT1080 IDH1KD tx | HT1080-NT tox | KB-3-1 cytotox | MCF10A rerep
Cc1ccc(-n2c(SCc3ccc([N+](=O)[O-])cc3)nc3ccccc3c2=O)cc1 | i | -2% | -4% | 4% | i | ?
CC1CN(c2nc3c(c(=O)n(Cc4ccc(Cl)c(Cl)c4)c(=O)n3C)n2C)CC(C)O1 (configuration not stated) | 5.2µM* | ? | -16% | -7% | ? | ?
O=C(Cn1ncc2c3ccccc3n(Cc3ccc(F)cc3)c2c1=O)NCCC1=CCCCC1 | i | / | / | / | i | /
Cn1nnnc1Sc1ncnc2scc(-c3cccc(F)c3)c12 | i | 4% | / | / | i | ?
O=C(Cc1ccccc1Cl)Nc1cc(S(=O)(=O)N2CCOCC2)ccc1N1CCOCC1 | 16µM* | 2% | 11% | 5% | i | 12%
COc1cc(NC(=O)c2ccc([N+](=O)[O-])o2)ccc1NC(=O)c1cccs1 | i | 6.5µM* | -19% | -15% | ? | ?
CCOC(=O)Nc1nc(-c2ccccc2)c(C(=O)c2ccc(Cl)cc2)s1 | 1.3µM* | 2.9µM* | 0.52µM* | ? | 1.2µM* | ?
O=C(Nc1nc(-c2ccc(F)c(F)c2)cs1)Nc1ccc(F)cc1F | i | 1% | -18% | -27% | i | ?
Cc1ccccc1OCC(=O)Nc1nc(-c2ccncc2)cs1 | 15µM* | -7% | -10% | -16% | i | 7%
CCCCCc1c(-c2cccc(F)c2)ncn1CCc1ccccc1OC | 8.2µM* | / | ? | ? | ? | /
COc1ccc(-c2ccc([C@H]3[C@H]4C=CC[C@@H](C)[C@@H]4C(=O)N3Cc3ccccc3)c(F)c2)cc1 | i | ? | ? | ? | i | 13µM*
Cc1ccc(-c2cc(C(=O)N/N=C/c3ccoc3)c3ccccc3n2)cc1 | i | ? | ? | -17% | i | ?
COc1ccc(-c2nc3cnccn3c2Nc2ccc(C)cc2)cc1 | i | 5% | 3% | -7% | i | 0%
CCOCCc1nn2c(=O)cc(COC(=O)c3ccc(NC(=O)C4CCCCC4)cc3)nc2s1 | i | / | / | / | i | /
COc1ccc(CC(N)c2csc(Nc3cccc(OC)n3)n2)cc1 (configuration not stated) | ? | / | -25% | 26µM* | i | /
CCO[C@H]1OC(C(=O)N2CCN(C)CC2)=C[C@@H](c2csc3ccccc23)[C@@H]1CCCO | i | 4% | -8% | -2% | i | 23%
CCCCc1cc(=O)oc2cc(C)c(CN3CCCC3)c(O)c12 | 18µM* | 5% | -4% | ? | i | ?
COc1ccc(C(C)=O)cc1Cn1c(C)c(C(=O)NCc2cccc(Cl)c2)sc1=O | ? | / | -2% | -25% | i | /
Cc1ccc(CNC(C)c2ccccc2)s1 (configuration not stated) | i | / | / | / | i | /
O=C(N/N=C/c1c(O)ccc2ccccc12)c1cccnc1 | ? | 0.82µM* | ? | ? | ? | ?
C=CCN(c1ccc(C(=O)Nc2ccc(C)c(C)c2)cc1)S(C)(=O)=O | 21µM* | 0% | -4% | -1% | i | 0%
CCCCC1Cc2[nH][nH]c(=O)c2C(c2ccc(F)cc2)O1 (configuration not stated) | i | / | 26µM* | ? | i | /
O=C(CSc1nc2ccc(Cl)cc2[nH]1)NC1CCCc2ccccc21 (configuration not stated) | i | 4% | ? | -21% | i | ?
O=C(Nc1ccccc1N1CCOCC1)c1cccc(F)c1 | i | 0% | -1% | 1% | i | 21%
CS(=O)(=O)N(CC(=O)N/N=C/c1cc2c(cc1Br)OCO2)c1ccccc1Br | 18µM* | -6% | -12% | -2% | ? | 1%
SMILES | KB-V1 MDR tox | SW480 rereplic | HT1080 IDH1KD tx | HT1080-NT tox | KB-3-1 cytotox | MCF10A rerep
COc1ccc(-c2cc(NC=O)c3ncc(-c4ccc(C(C)=O)cc4)n3c2)cc1OC | ? | / | 13µM* | 16µM* | i | /
Cc1c(C(=O)N2CCOCC2)oc2ccc(S(=O)(=O)N3CCCCCC3)cc12 | i | 0% | 4% | 11% | i | 3%
Cc1ccc(NC(=O)c2cc(N3C(=O)C=CC3=O)ccc2N2CCOCC2)cc1 | i | ? | 23µM* | ? | ? | 13µM*
CCCCCC(=O)N[C@@H](c1ccccc1)[C@@H](O)C(=O)O[C@H]1C[C@@]2(O)[C@@H](OC(=O)c3ccccc3)C3[C@](C)(C(=O)[C@H](OC(C)=O)C(=C1C)C2(C)C)[C@@H](O)C[C@H]1OC[C@@]31OC(C)=O (some centres not stated) | ? | 0.18µM* | 0.0058µM* | ? | 0.21µM* | ?
COc1cccc2sc3cc(NCc4ccc(C)o4)ccc3c(=O)c12 | i | 18µM* | 0% | -10% | i | 21µM*
OC1(c2ccc(Br)cc2)CCNCC1 | i | -8% | ? | 22µM* | i | -1%
Cc1ccc(S(=O)(=O)N2CCN(CC(O)CN3CCOCC3)CC2)cc1 (configuration not stated) | i | ? | -1% | 2%[9.24 µM] | i | ?
CC(C)(C)c1nnc(NC(=O)CCS(=O)(=O)c2ccccc2)s1 | i | ? | ? | -17% | i | ?
Nc1ncnc2nn(C3OC(CO)C(O)C3O)nc12 (configuration not stated) | ? | / | 13µM* | ? | i | /
Cn1nnnc1Sc1ncnc2scc(-c3ccc(C#N)cc3)c12 | ? | 2% | / | / | ? | ?
Cc1cccc(NC(=O)c2sc(-n3nc(C)c(CCC(C)C)c3C)nc2C)c1C | i | / | / | / | i | /
Cc1ccc(S(=O)(=O)/N=C2/C=C(Sc3ncn[nH]3)C(=O)c3ccccc32)cc1 | ? | 8.2µM* | 3.7µM* | 18µM* | i | 11%
CCCCOCCCNc1ncnc2c1[nH]c1ccccc12 | 1.6µM* | ? | 18µM* | 13µM* | 2.6µM* | ?
Cc1cc(C)nc(SCC(=O)NC2=NN=C(c3ccc(Br)cc3)CS2)n1 | i | ? | 16µM* | 22µM* | ? | 10%

Assay outcomes (PubChem)
